The target of experiment [1] is T1, Muscle, skeletal receptor tyrosine-protein kinase (Homo sapiens) (UniProt O15146).
T1 sequence (whole entry): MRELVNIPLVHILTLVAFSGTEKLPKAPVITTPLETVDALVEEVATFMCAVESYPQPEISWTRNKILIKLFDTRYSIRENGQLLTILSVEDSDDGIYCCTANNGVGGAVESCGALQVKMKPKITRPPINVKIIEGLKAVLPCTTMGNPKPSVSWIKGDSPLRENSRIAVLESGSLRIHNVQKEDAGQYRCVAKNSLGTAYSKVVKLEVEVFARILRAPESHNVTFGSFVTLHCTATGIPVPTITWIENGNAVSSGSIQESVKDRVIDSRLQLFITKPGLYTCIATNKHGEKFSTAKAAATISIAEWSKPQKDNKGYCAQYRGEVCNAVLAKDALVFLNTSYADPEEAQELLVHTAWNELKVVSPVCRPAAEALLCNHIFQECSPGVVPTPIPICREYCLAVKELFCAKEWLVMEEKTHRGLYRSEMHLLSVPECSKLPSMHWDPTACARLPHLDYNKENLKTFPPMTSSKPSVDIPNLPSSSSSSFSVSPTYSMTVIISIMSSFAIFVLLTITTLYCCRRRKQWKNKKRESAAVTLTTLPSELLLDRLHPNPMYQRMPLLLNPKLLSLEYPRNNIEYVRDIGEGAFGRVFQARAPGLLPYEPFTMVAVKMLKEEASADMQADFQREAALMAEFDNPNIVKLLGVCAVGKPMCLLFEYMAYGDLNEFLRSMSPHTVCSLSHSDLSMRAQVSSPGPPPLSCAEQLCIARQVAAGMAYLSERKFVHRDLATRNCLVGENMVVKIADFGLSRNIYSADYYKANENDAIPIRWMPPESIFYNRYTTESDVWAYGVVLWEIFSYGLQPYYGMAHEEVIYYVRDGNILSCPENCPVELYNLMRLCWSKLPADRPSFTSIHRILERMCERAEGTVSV
The following applies: at 1 µM.

Experiment [2] addresses T1, Muscle, skeletal receptor tyrosine-protein kinase (Homo sapiens). The following applies: at 10 µM.
The target of experiment [3] is T2, Serine/threonine-protein kinase Nek11 (Homo sapiens) (UniProt Q8NG66).
T2 sequence (whole entry): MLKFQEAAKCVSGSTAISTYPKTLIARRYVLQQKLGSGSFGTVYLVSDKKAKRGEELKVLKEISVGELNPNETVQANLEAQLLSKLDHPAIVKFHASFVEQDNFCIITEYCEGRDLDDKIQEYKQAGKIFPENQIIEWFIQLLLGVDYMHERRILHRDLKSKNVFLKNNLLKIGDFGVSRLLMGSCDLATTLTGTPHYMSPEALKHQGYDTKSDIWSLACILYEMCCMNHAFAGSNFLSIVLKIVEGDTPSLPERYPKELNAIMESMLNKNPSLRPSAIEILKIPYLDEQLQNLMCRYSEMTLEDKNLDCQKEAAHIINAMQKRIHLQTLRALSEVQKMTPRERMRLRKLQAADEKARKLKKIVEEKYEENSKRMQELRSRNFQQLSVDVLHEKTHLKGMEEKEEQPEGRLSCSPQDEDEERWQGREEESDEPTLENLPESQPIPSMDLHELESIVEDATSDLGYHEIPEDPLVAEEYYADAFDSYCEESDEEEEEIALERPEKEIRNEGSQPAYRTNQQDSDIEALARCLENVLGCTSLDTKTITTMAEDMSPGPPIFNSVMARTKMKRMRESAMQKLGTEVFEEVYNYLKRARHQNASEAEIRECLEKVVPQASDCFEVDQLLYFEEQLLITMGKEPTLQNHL
Conditions: at 1 µM.

Experiment [4] deals with T2, Serine/threonine-protein kinase Nek11 (Homo sapiens). Conditions: at 10 µM.
For experiment [5], the target named is T3, Serine/threonine-protein kinase Nek2 (Homo sapiens) (UniProt P51955).
T3 sequence (whole entry): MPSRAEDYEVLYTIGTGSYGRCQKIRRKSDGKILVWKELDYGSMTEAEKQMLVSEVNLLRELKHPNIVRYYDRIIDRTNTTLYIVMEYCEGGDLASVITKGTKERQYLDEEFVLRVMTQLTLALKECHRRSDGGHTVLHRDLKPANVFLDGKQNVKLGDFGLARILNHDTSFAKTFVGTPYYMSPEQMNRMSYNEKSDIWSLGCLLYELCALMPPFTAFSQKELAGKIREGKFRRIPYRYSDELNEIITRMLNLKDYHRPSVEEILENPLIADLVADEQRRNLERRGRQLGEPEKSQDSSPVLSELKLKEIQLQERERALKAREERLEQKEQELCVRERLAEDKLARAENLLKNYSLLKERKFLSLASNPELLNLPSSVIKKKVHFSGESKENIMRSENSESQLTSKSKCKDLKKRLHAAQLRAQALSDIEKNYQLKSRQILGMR
Conditions: at 1 µM.

Experiment [6] addresses T3, Serine/threonine-protein kinase Nek2 (Homo sapiens). The following applies: at 10 µM.
Experiment [7] deals with T4, Serine/threonine-protein kinase Nek3 (Homo sapiens) (UniProt P51956).
T4 sequence (whole entry): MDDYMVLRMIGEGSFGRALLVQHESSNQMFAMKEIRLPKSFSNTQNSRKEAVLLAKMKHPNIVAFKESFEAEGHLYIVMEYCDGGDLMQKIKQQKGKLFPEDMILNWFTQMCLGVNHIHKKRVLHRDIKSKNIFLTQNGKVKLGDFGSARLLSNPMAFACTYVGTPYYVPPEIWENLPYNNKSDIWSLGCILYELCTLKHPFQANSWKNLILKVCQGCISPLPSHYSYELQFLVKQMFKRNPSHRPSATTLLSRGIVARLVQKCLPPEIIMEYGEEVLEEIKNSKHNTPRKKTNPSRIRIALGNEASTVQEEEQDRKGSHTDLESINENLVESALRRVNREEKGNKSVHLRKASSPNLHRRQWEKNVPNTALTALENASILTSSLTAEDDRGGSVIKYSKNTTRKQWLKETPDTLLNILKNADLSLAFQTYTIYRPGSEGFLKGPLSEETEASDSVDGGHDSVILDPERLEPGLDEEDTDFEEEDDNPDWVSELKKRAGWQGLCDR
The following applies: at 1 µM.

In experiment [8] the target is T4, Serine/threonine-protein kinase Nek3 (Homo sapiens). The following applies: at 10 µM.
Experiment [9] deals with Serine/threonine-protein kinase tousled-like 2 (Homo sapiens) (UniProt Q86UE8). Conditions: at 1 µM.
Chain of Serine/threonine-protein kinase tousled-like 2 (Homo sapiens) (Q86UE8 whole entry, looked up): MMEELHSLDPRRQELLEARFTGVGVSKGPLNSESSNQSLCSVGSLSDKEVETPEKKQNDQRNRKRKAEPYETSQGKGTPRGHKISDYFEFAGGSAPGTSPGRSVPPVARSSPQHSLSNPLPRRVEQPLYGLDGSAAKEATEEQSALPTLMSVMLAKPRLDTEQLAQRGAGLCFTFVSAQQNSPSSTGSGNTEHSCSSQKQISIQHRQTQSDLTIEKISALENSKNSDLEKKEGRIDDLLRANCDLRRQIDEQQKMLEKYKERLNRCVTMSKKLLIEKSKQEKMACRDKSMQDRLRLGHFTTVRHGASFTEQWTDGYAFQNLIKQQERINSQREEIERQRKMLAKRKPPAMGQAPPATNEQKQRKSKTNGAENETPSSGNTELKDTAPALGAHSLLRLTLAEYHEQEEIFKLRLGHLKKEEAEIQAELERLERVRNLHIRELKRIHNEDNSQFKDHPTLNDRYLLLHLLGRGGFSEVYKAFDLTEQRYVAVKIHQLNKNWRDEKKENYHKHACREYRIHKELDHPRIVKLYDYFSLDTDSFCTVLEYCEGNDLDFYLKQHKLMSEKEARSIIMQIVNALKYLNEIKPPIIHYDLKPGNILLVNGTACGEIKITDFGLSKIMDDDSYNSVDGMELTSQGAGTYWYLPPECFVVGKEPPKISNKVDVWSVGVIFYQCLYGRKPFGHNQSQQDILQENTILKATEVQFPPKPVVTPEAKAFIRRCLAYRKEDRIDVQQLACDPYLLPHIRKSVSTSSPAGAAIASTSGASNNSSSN
For experiment [10] the target is unchanged. Conditions: at 10 µM.
The target in experiment [11] is T5, Testis-specific serine/threonine-protein kinase 1 (Homo sapiens) (UniProt Q9BXA7).
T5 sequence (whole entry): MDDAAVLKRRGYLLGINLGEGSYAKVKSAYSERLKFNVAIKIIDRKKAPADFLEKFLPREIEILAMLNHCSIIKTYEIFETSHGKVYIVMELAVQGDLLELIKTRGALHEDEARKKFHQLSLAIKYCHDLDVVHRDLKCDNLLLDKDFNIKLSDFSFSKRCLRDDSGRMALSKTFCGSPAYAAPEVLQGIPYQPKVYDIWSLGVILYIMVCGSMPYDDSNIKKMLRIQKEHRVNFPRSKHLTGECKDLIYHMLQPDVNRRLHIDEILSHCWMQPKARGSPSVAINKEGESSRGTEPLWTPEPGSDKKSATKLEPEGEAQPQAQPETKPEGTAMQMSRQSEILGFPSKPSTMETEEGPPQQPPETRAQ
Conditions: at 1 µM.

The target of experiment [12] is T5, Testis-specific serine/threonine-protein kinase 1 (Homo sapiens). The following applies: at 10 µM.
The target of experiment [13] is T6, Testis-specific serine/threonine-protein kinase 2 (Homo sapiens) (UniProt Q96PF2).
T6 sequence (whole entry): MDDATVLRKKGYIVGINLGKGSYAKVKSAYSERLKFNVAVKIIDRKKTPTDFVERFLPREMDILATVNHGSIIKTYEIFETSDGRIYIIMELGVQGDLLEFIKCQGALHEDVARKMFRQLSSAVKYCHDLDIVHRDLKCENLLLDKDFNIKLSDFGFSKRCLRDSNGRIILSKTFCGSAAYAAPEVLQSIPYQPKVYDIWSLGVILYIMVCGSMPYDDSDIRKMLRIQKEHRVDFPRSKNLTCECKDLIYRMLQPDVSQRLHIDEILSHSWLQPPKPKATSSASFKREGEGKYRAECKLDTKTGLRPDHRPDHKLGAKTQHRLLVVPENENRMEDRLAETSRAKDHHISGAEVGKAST
The following applies: at 10 µM.

Experiment [14] concerns the target T7, Tyrosine-protein kinase Tec (Homo sapiens) (UniProt P42680).
T7 sequence (whole entry): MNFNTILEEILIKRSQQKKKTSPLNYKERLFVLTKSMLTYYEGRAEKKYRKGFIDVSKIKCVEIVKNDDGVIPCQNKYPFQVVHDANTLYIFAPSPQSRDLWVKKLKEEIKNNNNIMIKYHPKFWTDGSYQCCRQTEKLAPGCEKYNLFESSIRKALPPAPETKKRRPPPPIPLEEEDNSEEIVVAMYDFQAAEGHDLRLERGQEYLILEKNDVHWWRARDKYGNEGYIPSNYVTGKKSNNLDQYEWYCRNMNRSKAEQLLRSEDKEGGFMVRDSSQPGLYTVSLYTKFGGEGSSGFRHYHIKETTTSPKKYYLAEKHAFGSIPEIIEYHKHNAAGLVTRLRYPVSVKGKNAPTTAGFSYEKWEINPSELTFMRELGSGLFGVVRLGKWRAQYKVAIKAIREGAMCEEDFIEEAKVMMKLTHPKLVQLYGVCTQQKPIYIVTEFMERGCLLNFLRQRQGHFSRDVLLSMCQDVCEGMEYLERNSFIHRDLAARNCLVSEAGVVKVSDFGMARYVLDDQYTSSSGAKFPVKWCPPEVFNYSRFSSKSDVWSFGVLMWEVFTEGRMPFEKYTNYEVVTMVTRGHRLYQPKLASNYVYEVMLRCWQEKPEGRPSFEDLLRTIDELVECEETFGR
The following applies: at 1 µM.

In experiment [15] the target is T7, Tyrosine-protein kinase Tec (Homo sapiens). Conditions: at 10 µM.
The target of experiment [16] is Angiopoietin-1 receptor (Homo sapiens) (UniProt Q02763). The following applies: at 1 µM.
Chain of Angiopoietin-1 receptor (Homo sapiens) (Q02763 whole entry): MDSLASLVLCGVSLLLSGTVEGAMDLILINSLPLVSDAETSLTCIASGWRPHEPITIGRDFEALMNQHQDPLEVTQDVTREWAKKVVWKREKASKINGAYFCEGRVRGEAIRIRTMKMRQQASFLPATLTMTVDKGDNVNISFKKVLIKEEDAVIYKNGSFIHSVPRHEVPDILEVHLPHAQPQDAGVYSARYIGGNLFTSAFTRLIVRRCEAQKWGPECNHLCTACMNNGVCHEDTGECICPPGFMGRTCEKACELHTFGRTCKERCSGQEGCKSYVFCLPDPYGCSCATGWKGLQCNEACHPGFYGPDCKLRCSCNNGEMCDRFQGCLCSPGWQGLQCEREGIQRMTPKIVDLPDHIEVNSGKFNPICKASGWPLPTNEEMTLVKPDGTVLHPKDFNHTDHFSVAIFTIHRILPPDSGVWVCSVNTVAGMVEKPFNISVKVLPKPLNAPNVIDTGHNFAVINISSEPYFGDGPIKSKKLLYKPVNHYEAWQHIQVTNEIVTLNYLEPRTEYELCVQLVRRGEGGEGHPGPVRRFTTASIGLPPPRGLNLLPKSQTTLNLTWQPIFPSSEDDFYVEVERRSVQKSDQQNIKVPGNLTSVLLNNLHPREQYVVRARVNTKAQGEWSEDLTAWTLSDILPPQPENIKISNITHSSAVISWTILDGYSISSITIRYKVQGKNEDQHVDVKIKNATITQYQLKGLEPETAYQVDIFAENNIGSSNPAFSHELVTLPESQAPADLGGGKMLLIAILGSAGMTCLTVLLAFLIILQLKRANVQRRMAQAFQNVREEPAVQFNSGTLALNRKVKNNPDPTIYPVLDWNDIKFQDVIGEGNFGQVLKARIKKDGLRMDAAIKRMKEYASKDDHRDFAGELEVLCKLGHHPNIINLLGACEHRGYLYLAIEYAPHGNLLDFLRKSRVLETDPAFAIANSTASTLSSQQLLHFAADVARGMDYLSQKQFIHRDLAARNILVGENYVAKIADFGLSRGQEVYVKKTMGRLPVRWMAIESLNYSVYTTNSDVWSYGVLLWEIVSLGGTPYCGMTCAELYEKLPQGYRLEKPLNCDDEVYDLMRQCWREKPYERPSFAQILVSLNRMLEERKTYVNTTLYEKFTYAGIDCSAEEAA
Experiment [17] has the same target. The following applies: at 10 µM.
Experiment [18] addresses High affinity nerve growth factor receptor (Homo sapiens) (UniProt P04629). The following applies: at 1 µM.
Experiment [19] has the same target. The following applies: at 10 µM.
The target of experiment [20] is BDNF/NT-3 growth factors receptor (Homo sapiens) (UniProt Q16620). The following applies: at 1 µM.
Chain of BDNF/NT-3 growth factors receptor (Homo sapiens) (Q16620 32-822 limits assumed): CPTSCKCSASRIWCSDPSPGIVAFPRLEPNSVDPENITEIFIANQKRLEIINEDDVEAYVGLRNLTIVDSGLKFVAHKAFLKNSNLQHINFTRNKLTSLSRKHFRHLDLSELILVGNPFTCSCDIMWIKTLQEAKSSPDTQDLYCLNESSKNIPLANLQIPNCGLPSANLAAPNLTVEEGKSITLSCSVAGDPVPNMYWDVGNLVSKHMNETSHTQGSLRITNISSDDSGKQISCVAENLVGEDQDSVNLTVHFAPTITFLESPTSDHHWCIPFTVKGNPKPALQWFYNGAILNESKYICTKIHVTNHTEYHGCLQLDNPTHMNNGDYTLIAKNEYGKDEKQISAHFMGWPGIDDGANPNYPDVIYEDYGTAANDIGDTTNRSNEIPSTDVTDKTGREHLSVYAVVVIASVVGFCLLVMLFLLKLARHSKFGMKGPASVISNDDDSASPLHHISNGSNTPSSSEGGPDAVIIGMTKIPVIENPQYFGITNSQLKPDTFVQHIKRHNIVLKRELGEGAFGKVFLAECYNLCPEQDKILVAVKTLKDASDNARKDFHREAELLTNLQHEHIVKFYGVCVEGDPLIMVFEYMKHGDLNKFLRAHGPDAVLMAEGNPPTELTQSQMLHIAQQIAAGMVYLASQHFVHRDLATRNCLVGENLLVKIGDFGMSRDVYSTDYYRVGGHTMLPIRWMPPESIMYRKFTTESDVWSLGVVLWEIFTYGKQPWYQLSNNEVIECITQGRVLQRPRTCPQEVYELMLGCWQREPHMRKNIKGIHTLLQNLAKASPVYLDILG

Drawing on ChEMBL document CHEMBL2218924, “A broad activity screen in support of a chemogenomic map for kinase signalling research and drug discovery” (Biochem J, 2013), this text covers residual activity for four molecules.

The structures appear in SMILES notation.

Chain of High affinity nerve growth factor receptor (Homo sapiens) (P04629 33-796 limits assumed): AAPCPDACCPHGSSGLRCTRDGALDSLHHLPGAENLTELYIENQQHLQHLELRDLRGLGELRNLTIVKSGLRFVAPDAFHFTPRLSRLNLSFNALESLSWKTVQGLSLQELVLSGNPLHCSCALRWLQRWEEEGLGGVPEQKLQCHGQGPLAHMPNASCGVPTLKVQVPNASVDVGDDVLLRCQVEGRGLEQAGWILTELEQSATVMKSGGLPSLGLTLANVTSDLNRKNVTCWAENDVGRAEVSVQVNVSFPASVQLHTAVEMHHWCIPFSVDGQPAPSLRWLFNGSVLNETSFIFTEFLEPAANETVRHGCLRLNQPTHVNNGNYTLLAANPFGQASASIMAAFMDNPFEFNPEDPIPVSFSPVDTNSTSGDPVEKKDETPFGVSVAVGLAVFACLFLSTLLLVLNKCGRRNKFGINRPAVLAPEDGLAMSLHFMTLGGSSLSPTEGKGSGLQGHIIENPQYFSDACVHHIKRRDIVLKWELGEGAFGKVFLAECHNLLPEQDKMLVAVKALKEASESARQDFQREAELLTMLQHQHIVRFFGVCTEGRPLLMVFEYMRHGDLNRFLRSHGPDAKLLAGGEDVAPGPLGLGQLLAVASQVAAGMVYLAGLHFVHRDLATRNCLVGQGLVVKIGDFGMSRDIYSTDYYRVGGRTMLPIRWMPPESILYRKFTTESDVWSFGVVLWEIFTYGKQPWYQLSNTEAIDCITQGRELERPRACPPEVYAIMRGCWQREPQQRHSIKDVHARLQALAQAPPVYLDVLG

The term residual activity denotes the signal under treatment as a percentage of the control signal. For `COc1ccc(S(=O)(=O)N(CCO)c2ccccc2CN(C)C/C=C/c2ccc(Cl)cc2)cc1`, the residual activity was 79% in [1]; 79% in experiment [2]; 95% in experiment [3]; 109% in experiment [4]; 105% in experiment [5]; 102% in experiment [6]. Moreover, the residual activity came out at 80% in experiment [7]; 92% in experiment [8]; 92% in experiment [9]; 85% in experiment [10]; 97% in experiment [11]; 81% in [12]. For the same molecule, the residual activity in experiment [13] came to 86%; in experiment [14], 102%; in experiment [15] it was 36%; in experiment [16] it was 118%; in experiment [17] it was 66%; in [18], 87%. In addition, the residual activity in [19] amounted to 47%; in experiment [20] it was 86%.

`Nc1ccc2ncnc(NCCc3ccc(Oc4ccccc4)cc3)c2c1`: the residual activity stood at 92% in experiment [1]; 49% in experiment [2]; 68% in [3]; 55% in [4]; 114% in experiment [5]; 101% in [6]. The residual activity in [7] came to 81%; in experiment [8] it was 109%; in [9], 111%; in experiment [10], 100%; in experiment [11], 89%; in [12], 58%. Moreover, the residual activity in [13] amounted to 98%; in experiment [14] it was 84%; in experiment [15] it was 30%; in experiment [16], 114%; in experiment [17], 66%; in experiment [18], 89%. Moreover, the figures for the residual activity in [19] and in experiment [20] were 56% and 82%, respectively.

Regarding `O=c1c2ccccc2[nH]c(=S)n1CCN1CCC(=C(c2ccc(F)cc2)c2ccc(F)cc2)CC1`, the residual activity in experiment [1] came out at 116%; in [2], 91%; in experiment [3], 106%; in experiment [4] it was 98%; in experiment [5] it was 86%; in experiment [6], 106%. Further, the residual activity in experiment [7] is 104%; in experiment [8] it was 42%; in experiment [9], 104%; in [10], 94%; in experiment [11], 101%; in [12], 86%. Also, the residual activity is 70% in [13]; 94% in [14]; 44% in experiment [15]; 87% in [16]; 59% in experiment [17]; 82% in experiment [18]. In addition, the residual activity in experiment [19] was determined as 87%; in experiment [20] it was 44%.

On to `Cn1cnc2cc3c(Nc4cccc(Br)c4)ncnc3cc21`, for which the residual activity in experiment [1] was determined as 104%; in [2], 85%; in experiment [3], 89%; in experiment [4], 106%; in experiment [5], 87%; in [6], 109%. Moreover, the residual activity in experiment [7] was 111%; in [8], 74%; in experiment [9] it was 103%; in [10], 92%; in [11] it was 99%; in experiment [12] it was 96%. Moreover, the residual activity in experiment [13] was determined as 106%; in experiment [14] it was 82%; in experiment [15], 73%; in experiment [16] it was 74%; in experiment [17], 34%; in experiment [18] it was 87%. Moreover, the results for the residual activity in [19] and in experiment [20] were 82% and 107%, respectively.
